BAZ2B block: blocks human BAZ2B; Q9UIF8; AlphaScreen BAZ2B-H3K14Ac peptide displacement; Potency, µM (highest dose often 114 µM), inactives show at the highest dose activity change, negative = inhibition, actives largely listed as inhibitors; actives 4.4% (n = 360,000); note: potency is the fitted concentration of half-maximal effect; % is set by controls: 0 for no effect and ±100 for the full control effect; nearly all actives have a fitted effect of over 60% in size
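AlphaScreen displacement of biotin-H3(5-23)K14Ac peptide (50 nM final) from BAZ2B (50 nM final) in PBS pH 7.4, 0.01% Tween-20; complex preformed 30 min RT, then compounds (top 110 uM) 30 min RT, beads 20 min dark.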
G9a inh: blocks human histone lysine methyltransferase G9a | Potency, µM (titrated, usually from 102 µM), without a hit: at the top dose activity, negative = inhibition, most hits filed as inhibitors | actives 8.8% (n = 350,000) | G9a H3K9 monomethylation, AlphaScreen, 2 h; note: potency is the fitted concentration of half-maximal effect; % is set by controls: 0 for no effect and ±100 for the full control effect; nearly all actives have a fitted effect of over 75% in size
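AlphaScreen read-out: biotin-H3K9 peptide (500 nM) methylation by 20 nM enzyme with 20 uM SAM, 2 h at room temperature after 15 min compound preincubation; anti-monomethyl H3K9 antibody plus donor/acceptor beads, 10 min dark.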
PLK1 PBD block: inhibitors of human PLK1 polo-box domain binding | Plk1 PBD binding of FITC phosphopeptide, fluorescence polarization | Potency, µM, for inactives: max response, negative = inhibition, usual class: inhibitors | actives 2.8% (n = 360,000) | AID 720504; note: potency is the fitted concentration of half-maximal effect; series mostly up to about 57 µM; % is set by controls: 0 for no effect and ±100 for the full control effect; nearly all actives have a fitted effect of over 65% in size
Target sequence (P53350 whole entry, looked up, the tested form may be a part): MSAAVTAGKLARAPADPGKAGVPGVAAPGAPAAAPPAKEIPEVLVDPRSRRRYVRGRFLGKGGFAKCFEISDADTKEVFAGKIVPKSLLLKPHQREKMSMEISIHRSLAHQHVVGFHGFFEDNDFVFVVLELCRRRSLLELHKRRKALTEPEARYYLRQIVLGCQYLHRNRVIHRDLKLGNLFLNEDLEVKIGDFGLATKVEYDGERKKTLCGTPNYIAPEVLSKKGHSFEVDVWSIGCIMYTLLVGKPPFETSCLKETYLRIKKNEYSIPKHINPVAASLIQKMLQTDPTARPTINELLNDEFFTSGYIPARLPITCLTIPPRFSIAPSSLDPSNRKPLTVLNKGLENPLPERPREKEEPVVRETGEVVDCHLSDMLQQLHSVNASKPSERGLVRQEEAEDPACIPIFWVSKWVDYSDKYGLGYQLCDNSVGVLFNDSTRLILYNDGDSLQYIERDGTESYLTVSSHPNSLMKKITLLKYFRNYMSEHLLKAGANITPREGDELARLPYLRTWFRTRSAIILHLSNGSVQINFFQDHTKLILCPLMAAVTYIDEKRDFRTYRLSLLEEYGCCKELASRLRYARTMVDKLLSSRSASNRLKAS
JMJD2A Tudor inh: JMJD2A Tudor domain (human) inhibition. O75164. AlphaScreen JMJD2A-Tudor / H3K4me3 peptide binding. Potency, µM (titrated, usually from 114 µM), for inactives: top-dose activity change, negative = inhibition, actives largely listed as inhibitors. actives 4.4% (n = 390,000). AID 504339; note: potency is the fitted concentration of half-maximal effect; % is set by controls: 0 for no effect and ±100 for the full control effect; nearly all actives have a fitted effect of over 50% in size
HP1b chromo inh: blocks HP1-beta chromodomain binding to methylated histone tails; P83916; AlphaScreen HP1-beta / biotin-H3K9me3 peptide binding; Potency, µM (doses to about 114 µM), for the others: at the top dose activity change, negative = inhibition, most hits filed as inhibitors; actives 0.56% (n = 390,000); AID 540317; note: potency is the fitted concentration of half-maximal effect; nearly all actives have a fitted effect of over 70% in size
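AlphaScreen: HP1-beta (50 nM) preformed 30 min with biotin-H3(1-18)K9me3 peptide (50 nM) in PBS pH 7.4, 0.01% Tween-20. Compound added for 30 min at RT, then streptavidin donor/nickel chelate acceptor beads (10 ug/mL) for 30 min.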
PI5P4K alpha inh: PI5P4K alpha (human) kinase inhibition | max response, % | actives 1.2% (n = 330,000) | AID 652105 | P48426 | PI5P4Kalpha enzyme, ADP-Glo luminescence, 60 min; hits give low values; active = max response of -50% or lower; inconclusive = between -30% and -50%; inactive = -30% or higher; note: value at the top dose of about 77 µM; % is set by controls: 0 for no effect and ±100 for the full control effect
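Human PI5P4Kalpha with substrate in 0.038 M HEPES pH 7.4, 0.28 mM EGTA, 0.1% CHAPS, 5% DMSO; reaction started with 5 microM ATP (final), 60 min at room temperature. ADP formed read by ADP-Glo luminescence.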
Starred values were filed as active, the others as inactive; [ ] = another dose, or the depositor's remark. Only some compounds are listed: those with a hit (about 12% of all), similar ones and a draw of the others. Unless noted, calls come from the whole dose curve; as a rule, active = well fitted curve in the direction sought with a large enough effect; inconclusive = small, poorly fitted or top-dose-only effect, or another doubt; inactive = no such curve, though single readings can be large; an effect the other way counts as inactive or inconclusive.

For O=C1Cc2ccccc2C(=O)N1c1ccccc1 the results were BAZ2B block -2%, G9a inh 14%[59 µM], PLK1 PBD block 1%, JMJD2A Tudor inh -7%, HP1b chromo inh 0% and PI5P4K alpha inh 0.
For Cc1nn(-c2ccccn2)c2c1C(c1ccsc1)C1=C(CCCC1=O)N2 (centres undefined) the results were BAZ2B block -36%, G9a inh inconclusive, PLK1 PBD block -5%, JMJD2A Tudor inh -24%, HP1b chromo inh 16% and PI5P4K alpha inh -7.
COc1ccc(CNC(=O)CCCSc2ccccc2)cc1 was read as BAZ2B block 4%, G9a inh 49%, PLK1 PBD block 1%, JMJD2A Tudor inh 15%, HP1b chromo inh 23% and PI5P4K alpha inh 2.
Screening COc1cccc2oc3cc(C#Cc4ccccn4)ccc3c(=O)c12 returned BAZ2B block 40µM*, PLK1 PBD block -11%, JMJD2A Tudor inh 22µM*, HP1b chromo inh 68% and PI5P4K alpha inh -23.
Screening COc1ccc(NC(=S)NC23CN4CN(CN(C4)C2)C3)c(OC)c1 returned BAZ2B block -7%, G9a inh inconclusive, PLK1 PBD block -14%, JMJD2A Tudor inh -31%, HP1b chromo inh -4% and PI5P4K alpha inh 1.
For O=C1CC(/C=C/c2ccco2)=Nc2ccccc2N1 the results were BAZ2B block -12%, G9a inh 45µM*, PLK1 PBD block -22%, JMJD2A Tudor inh -29%, HP1b chromo inh 17% and PI5P4K alpha inh -73*.
`C[C@@H](NC(=O)[C@@H]1Cc2ccccc2CN1)C(=O)Nc1ccc2c(c1)OCO2` gave BAZ2B block -38%, G9a inh inconclusive, PLK1 PBD block -6%, JMJD2A Tudor inh -27%, HP1b chromo inh 4% and PI5P4K alpha inh 8.
Screening CC1CCN(CC(=O)Nc2ccc(S(=O)(=O)N3CCCC(C)C3)cc2)CC1 (centres undefined) returned BAZ2B block -7%, PLK1 PBD block -1%, JMJD2A Tudor inh -8%, HP1b chromo inh 24% and PI5P4K alpha inh 5.
Screening C/C(=N\Nc1nnc(C)c(=O)[nH]1)C(=O)O returned BAZ2B block 13µM*, G9a inh 45%[2.33 µM], PLK1 PBD block 1%, JMJD2A Tudor inh inconclusive and HP1b chromo inh 37%.
Screening CC(=O)NS(=O)(=O)c1ccc(NC(=O)c2cc3c(=O)n4ccccc4nc3s2)cc1 returned BAZ2B block -32%, PLK1 PBD block -15%, JMJD2A Tudor inh -21%, HP1b chromo inh 47% and PI5P4K alpha inh -19.
For O=C(CCN1C(=O)/C(=C/c2ccc(Cl)cc2)SC1=S)Nc1ccc(C(=O)O)cc1 the results were BAZ2B block -16%, G9a inh inconclusive, PLK1 PBD block 30µM*, JMJD2A Tudor inh inconclusive, HP1b chromo inh 71µM* and PI5P4K alpha inh 0.
`CC(=O)c1c(C)nc(-c2ccc3c(c2)OCO3)n1O` gave BAZ2B block -32%, G9a inh 56µM*, PLK1 PBD block -5%, JMJD2A Tudor inh -22%, HP1b chromo inh 34% and PI5P4K alpha inh -6.
Screening CC(C)(C)OC(=O)Nc1ncnc2c1C(c1ccccc1)c1c(ccc3ccccc13)O2 (centres undefined) returned JMJD2A Tudor inh 1%.
`CN1CCN(C(=S)NCCc2ccccc2)CC1` gave BAZ2B block 45µM*, G9a inh 6.3µM*, PLK1 PBD block -2%, JMJD2A Tudor inh 4.5µM* and HP1b chromo inh 56µM*.
NC(=O)NC(=O)COC(=O)c1sc2ccccc2c1Cl was read as BAZ2B block 2%, G9a inh -2%, PLK1 PBD block 13µM*, JMJD2A Tudor inh -10%[11.4 µM], HP1b chromo inh 11% and PI5P4K alpha inh -20.
COc1ccc(Oc2ncc3ncc(=O)n(C[C@H]4CCCO4)c3n2)cc1 was read as G9a inh 2%[12.7 µM].
CN(C)Cc1cc(CN(C)C)c(O)c(CCc2ccccc2)n1 was read as BAZ2B block -28%, G9a inh 50µM*, PLK1 PBD block inconclusive, JMJD2A Tudor inh -20%[57.1 µM], HP1b chromo inh 43% and PI5P4K alpha inh -2.
